Assay outcomes (PubChem)
SARS PLP yeast = inhibitors of SARS-CoV papain-like protease in yeast; S. cerevisiae expressing SARS-CoV PLpro, growth rescue; AID 485353; Potency, µM (doses to about 32.9 µM), inactives show at the highest dose activity, positive = growth rescue, usual class: activators; 330,000 compounds, 0.19% hits; calls by dose curve; note: 0% is about no effect; nearly all actives have a fitted effect of over 55% in size
Sm TGR block = inhibitors of Schistosoma mansoni thioredoxin glutathione reductase | Potency, µM (series often up to 114 µM), inactives show top-dose activity change, negative = inhibition, most hits filed as inhibitors | Q962Y6 | purified TGR, DTNB reduction, TNB absorbance 405 nm | 360,000 compounds, 3% hits; active = well fitted inhibition curve with a large enough effect; inconclusive = small, poorly fitted or top-dose-only effect; inactive = no such curve, though single readings can be large or run the other way; note: % is set by controls: 0 for no effect and ±100 for the full control effect; nearly all actives have a fitted effect of over 60% in size
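TGR 20 nM + NADPH 100 uM (dispensed conc.), cpd preinc 15 min RT; start with NADPH (500 uM addition) then DTNB (15 mM addition). Kinetic TNB absorbance, 405 nm filter. Four-parameter Hill fit across titration.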
* hit, by the source's call; ? = inconclusive; . = not tested or not shown. Rows were chosen to be rich in hits. Some 3% of all compounds tested hit in one or more screens of this group. Potency is the fitted concentration of half-maximal effect.

SMILES | SARS PLP yeast | Sm TGR block
O=C1CN(C(=O)COc2ccc(Cl)cc2)C(c2ccccc2)c2cc(Br)ccc2N1 (centres undefined) | . | 3.2%
COc1ccccc1CNC(=O)C1CCN(c2nn3c(=O)cc(C)nc3s2)CC1 | . | -7.9%
CCC(C(=O)NC1C(=O)N2C(C(=O)O)=C(CSc3nnc(C)s3)CSC12)c1ccccc1 (centres undefined) | -0.7% | 3.98µM*
CCc1ccc(-n2c(=O)c3c4c(sc3n(Cc3cc(=O)n5c(C)cccc5n3)c2=O)CCC4)cc1 | . | 6.8%
COc1ccc(C(=O)OCCCc2cc3ccccc3c(=O)o2)cc1 | -1.2% | 50.1µM*
O=C1CC(c2ccco2)CC2=C1C1c3ccccc3C(=O)N1c1ccccc1N2 (centres undefined) | 0.6% | 35.5µM*
CCOC(=O)N1CCc2c(sc(NC(=O)c3ccc(S(=O)(=O)N4CCCC4)cc3)c2C#N)C1 | 24.9% | -17.8%
COc1ccc(/C=C/C2=CC(C)(C)NC(=S)N2)cc1OC | 4.0% | 2.82µM*
COC(=O)c1c(NC(=O)Cc2coc3cc(C)cc(C)c23)sc2c1CCC2 | . | 1.1%
COc1ccc(CCNC(=O)CCn2c(=O)c3ccccc3n(CC(=O)Nc3ccc(C)cc3C)c2=O)cc1OC | . | 1.5%
CN1C(=O)/C(=C/c2ccccc2OCc2ccccc2F)NC1=S | 7.9% | -0.5%
CCOc1ccc(CCNC(=O)c2sc3nc4n(c(=O)c3c2C)CCCC4)cc1 | . | -0.3%
O=C(COC(=O)c1ccc(NS(=O)(=O)c2cccs2)cc1)NCc1ccco1 | -0.5% | 11.2µM*
COc1ccc(C(=O)c2cn(Cc3ccc(F)cc3)c3ccc(C)cc3c2=O)cc1 | . | -4.0%
N#CC(C#N)=Cc1cc2ccccc2nc1N1CCCCC1 | -40.3% | 5.01µM*
CCCSc1nnc2n(-c3cccc(C)c3)c(=O)c3c4c(sc3n12)CCCC4 | . | 2.5%
CC(=O)OCCNc1cc(N2CCN(C)CC2)c2noc3c2c1C(=O)c1ccccc1-3 | -35.4% | -23.3%
COc1ccc(-c2cc(C(=O)Nc3c(C(=O)c4ccc(C)c(F)c4)oc4ccccc34)no2)cc1 | . | 1.7%
Cc1cc(C)cc(NC(=O)CCCN2C(=O)COc3ccc(C)cc32)c1 | . | -7.4%
CCCc1noc(-c2ccc(N3CCCCC3)c([N+](=O)[O-])c2)n1 | . | 1.9%
Cc1ccc(N(C)C(=O)c2cc(S(=O)(=O)N3CCOCC3)cn2C)cc1 | . | 1.4%
Cc1ccc(N)c(C)c1 | -2.7% | -2.5%
Cc1ccc2c(Sc3ccc(Cl)cc3)c(C(=O)NCCC(C)C)[nH]c2c1 | . | -1.1%
CCOC(=O)C(C(=O)OCC)C(C(=O)OCC)N1CCOCC1 (centres undefined) | -10.6% | 0.631µM*
CN1CSC2=C(C#N)C(c3cccc(OCc4ccccc4)c3)CC(=O)N2C1 (centres undefined) | 6.7% | 0.0%
SMILES | SARS PLP yeast | Sm TGR block
CCN(Cc1ccccc1)C(=O)c1cc2c(s1)-c1c(C)cccc1OC2 | . | 5.0%
COc1cc(OC)cc(N2C(=O)CC(N3CCC(C(=O)N4CCCCC4)CC3)C2=O)c1 (centres undefined) | -18.2% | ?
CCn1nc(C)cc1-c1nnc(Sc2ncc([N+](=O)[O-])s2)n1C | -9.8% | 0.282µM*
CC1CN(C(=O)Nc2ccc(C(=O)NCc3ccccc3F)cc2)c2ccccc2S1 (centres undefined) | . | -2.0%
Cc1cc(NC(=O)c2ccco2)cc(-c2nc3cc(Cl)ccc3o2)c1O | . | -1.4%
O=C/C=C/c1c(-c2ccccc2)cc2oc3ccccc3cc1-2 | -11.2% | 20µM*
O=C(/C=C/NNC(=O)c1ccccc1)c1ccc(Br)cc1 | -15.4% | 0.7%
FC(F)(F)c1ccccc1C1C2=C(Nc3ncnn31)c1ccccc1CCC2 (centres undefined) | -3.1% | -35.4%
COc1ccc(OC)c(NC(=O)c2cn(CC(C)C)c(=O)c3cc(OC)c(OC)cc23)c1 | . | -11.3%
CCOC(=O)c1c(C)oc2nc(C)nc(NCc3ccccc3Cl)c12 | . | 6.2%
Cc1ccc(-c2ccc(CCC(=O)O)n2NC(N)=S)cc1 | 10.6% | -21.4%
Cc1ccc(-c2ccc(CCC(=O)O)n2-c2ccc(C)c(Cl)c2)cc1 | . | 17.8µM*
CC1(C)O[C@H]2[C@@H](O1)[C@@H](C(=O)Nc1ccccc1O)O[C@@H]1OC(C)(C)O[C@@H]12 | . | 8.8%
O=C(Nc1ccc(F)cc1F)c1cc(-c2ccco2)nc2ccccc12 | -0.3% | 11.2µM*
CCOC(=O)c1cc(C)sc1/N=C/C1C(=O)NC(=S)NC1=O | 1.4% | 4.47µM*
O=C(C1=C(O)C(=O)N(CCN2CCOCC2)C1c1ccc(Cl)cc1)c1cc2ccccc2o1 (centres undefined) | -0.1% | 28.2µM*
CCc1nnc(NC(=O)c2nc(Cl)ccc2Cl)s1 | 1.8% | -5.7%
O=C(c1cc2cc(Cl)ccc2[nH]1)N1CCN(c2ccccc2F)CC1 | -0.9% | -18.4%
COc1ccc(S(=O)(=O)Cc2ccc(C(=O)N3CCc4ccccc4C3)o2)cc1 | -4.3% | 20µM*
Cc1cccc(N(CC(=O)NC(C)c2ccccc2)S(=O)(=O)c2ccccc2)c1C (centres undefined) | . | -1.1%
O=C(NCC(c1cccs1)S(=O)(=O)c1cccs1)c1cccc(F)c1 (centres undefined) | . | 20µM*
O=C(O)Cc1sc(-c2cccnc2)nc1-c1ccc(Br)cc1 | 5.3% | 22.4µM*
COc1ccc(S(=O)(=O)Cc2ccc(C(=O)NCc3ccccc3)o2)cc1 | -2.1% | -25.8%
Cc1cccc2c(=O)cc(CSCC(=O)Nc3ccc(Cl)cc3)[nH]c12 | . | 0.6%
O=C(Sc1ccccc1)c1cccc(Cn2cc(C(F)(F)F)ccc2=O)c1 | -0.1% | 22.4µM*
SMILES | SARS PLP yeast | Sm TGR block
COc1ccc(Nc2nc(CC(C)=O)ns2)cc1OC | -1.7% | 12.6µM*
Cc1cc(C)cc(NC(=O)NCCn2nnc3cc(S(=O)(=O)N(C)C)ccc32)c1 | . | -15.2%
Cc1ccc(/C=C2/SC(=O)NC2=S)o1 | -0.4% | ?
O=C(NC1CCCC1)c1ccc2c(=O)n(Cc3ccccc3)c(SCc3cccc([N+](=O)[O-])c3)nc2c1 | . | -2.9%
Cc1nn(-c2ccccn2)c2c1C(=O)C(Br)CC2 (centres undefined) | -10.4% | 2.51µM*
OC(CCN1CCCCC1)(c1ccccc1)c1ccccc1 | -0.8% | 1.0%
Cc1cc(C)cc(NC(=O)C(=O)NCC(c2cccnc2)N2CCOCC2)c1 (centres undefined) | . | -11.7%
O=[N+]([O-])c1ccc(NC(=S)N/C(=N/CS(=O)(=O)c2ccccc2)c2ccccc2)cc1 | 6.4% | 20µM*
CCC(=O)Nc1cccc(-n2nnnc2SCC(=O)NCc2ccco2)c1 | 0.8% | -4.3%
Cc1ccc(Nc2nc(N)nc(CC#N)n2)cc1 | 3.7% | 17.4%
